PubChem BioAssay (EPA / NIEHS)
Records with an inconclusive call do not appear. A structure can be active in one record and inactive in another. Activity calls are given as the source filed them. The calls were made as follows: active = hit-call score of the fitted dose curve at least 0.9, where 1 is the maximum; inconclusive = response in the unintended direction; inactive = score below 0.9. Where a SMILES comes first, the peptide text is derived from it. [ ]: non-standard residue; d: D form. pGlu = O=C1CC[C@@H](C(=O)O)N1

How the values were obtained:
[1] = TOX21_p53_BLA_p2_viability: Viability Assessment in the Tox21 HCT-116 p53 Agonism Beta-lactamase Assay, Phase 2 (AID 2283591);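 also: compound exposure lasted 16 h at 37 °C; actives lower the ATP signal meaning cytotoxicity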
Outline: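 HCT116 p53-bla cells, 4000/well, dosed after 5 h plating (217-fold dilution of DMSO stocks) and incubated 16 h at 37C. Viability taken as cellular ATP by CellTiter-Glo luminescence after 30 min RT; signal loss marks cytotoxicity.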

[2] = target: Cellular tumor antigen p53 (Homo sapiens) (UniProt P04637); assay: TOX21_p53_BLA_p5_ratio: Tox21 HCT-116 p53 Agonism Beta-lactamase Assay, Ratio, Phase 5 (AID 2283599)
Outline: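 HCT-116 p53-bla cells (4000/well) plated 5 h, dosed with compound (217-fold DMSO dilution) for 16 h at 37 C; CCF4-AM substrate 2 h at room temperature. Activity is the 460/530 nm emission ratio (405 nm excitation), fitted in gain-of-signal direction versus DMSO.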

[3] = TOX21_p53_BLA_p5_viability: Viability Assessment in the Tox21 HCT-116 p53 Agonism Beta-lactamase Assay, Phase 5 (AID 2283600)
Outline: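 Viability is taken from cellular ATP content, measured by luciferase luminescence in the same wells after the beta-lactamase ratio read. Cells are seeded at 4000 per well and exposed to DMSO-dissolved compounds, diluted 217-fold, for 16 h.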

[4] = target: Cellular tumor antigen p53 (Homo sapiens) (UniProt P04637); assay: TOX21_p53_BLA_p4_ratio: Tox21 HCT-116 p53 Agonism Beta-lactamase Assay, Ratio, Phase 4 (AID 2283601)
Outline: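 HCT-116 p53 beta-lactamase reporter cells (4000/well) preincubated 5 h, then compound (217-fold dilution of DMSO stock) for 16 h at 37C. CCF4-AM substrate added 2 h at room temperature; 460/530 nm emission ratio fitted upward versus DMSO.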

[5] = target: Cellular tumor antigen p53 (Homo sapiens) (UniProt P04637); assay: TOX21_p53_BLA_p2_ratio: Tox21 HCT-116 p53 Agonism Beta-lactamase Assay, Ratio, Phase 2 (AID 2283592)
Outline: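 Cleaved-to-uncleaved substrate ratio (460 vs 530 nm) measured in HCT116 cells with an inducible beta-lactamase reporter linked to p53 activity. Compounds incubated 16 h at 37C before 2 h room-temperature CCF4-AM loading.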

[6] = TOX21_p53_BLA_p3_viability: Viability Assessment in the Tox21 HCT-116 p53 Agonism Beta-lactamase Assay, Phase 3 (AID 2283593);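 also: cells exposed to compound for 16 h before reading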
Outline: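 HCT116 cells, 4000/well, dosed 5 h after plating by pin transfer (217-fold dilution from DMSO stock) and incubated 16 h at 37C, 5% CO2. Viability read as ATP luminescence with CellTiter-Glo after 30 min at room temperature.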

[7] = target: Cellular tumor antigen p53 (Homo sapiens) (UniProt P04637); assay: TOX21_p53_BLA_p3_ratio: Tox21 HCT-116 p53 Agonism Beta-lactamase Assay, Ratio, Phase 3 (AID 2283596)
Outline: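 Cells were seeded at 4000/well, rested 5 h at 37C, then dosed with DMSO compound solutions (217-fold dilution) for 16 h. CCF4-AM substrate was loaded for 2 h at room temperature, and the 460/530 nm emission ratio was fitted for gain of signal versus DMSO.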

[8] = TOX21_p53_BLA_p4_viability: Viability Assessment in the Tox21 HCT-116 p53 Agonism Beta-lactamase Assay, Phase 4 (AID 2283597);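 also: hits lower the luminescence signal meaning cytotoxicity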
Outline: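 Viability is taken as cellular ATP: after 16 h compound exposure of HCT116 cells and a 2 h room-temperature CCF4-AM substrate step, CellTiter-Glo reagent is added and luminescence is measured 30 min later.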

Measured: AC50

Cellular tumor antigen p53 (Homo sapiens), sequence (P04637 whole entry, looked up): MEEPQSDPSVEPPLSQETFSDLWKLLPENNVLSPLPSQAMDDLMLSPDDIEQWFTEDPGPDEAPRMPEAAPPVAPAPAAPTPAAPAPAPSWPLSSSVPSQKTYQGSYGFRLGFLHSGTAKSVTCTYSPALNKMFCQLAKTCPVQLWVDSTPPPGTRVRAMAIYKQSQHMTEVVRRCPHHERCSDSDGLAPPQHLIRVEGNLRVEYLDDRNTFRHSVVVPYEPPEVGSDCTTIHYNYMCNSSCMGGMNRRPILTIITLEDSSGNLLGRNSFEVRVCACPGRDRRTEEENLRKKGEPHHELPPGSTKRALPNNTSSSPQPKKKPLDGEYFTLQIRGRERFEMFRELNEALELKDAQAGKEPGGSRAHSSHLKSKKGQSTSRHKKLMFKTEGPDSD

CC(C)CNCC(C)C
inactive: [1] | [2] | [3] | [4]

O=C(O)c1ccc(Cl)cc1Cl
inactive: [1] | [2] | [4]

Oc1ccc(-c2ccc(O)cc2)cc1
inactive: [1] | [2] | [3]
active: [4] 46.8 µM

C[C@H](N)[C@H](O)c1cccc(O)c1
inactive: [5] | [6]

CCC(O)C(C)(C)C (stereo not drawn)
inactive: [1] | [2] | [3] | [4]

CCCCCCCCCC#N
inactive: [1] | [2] | [4]

CCCC1C(=O)N2C(N(C)C)=Nc3ccc(C)cc3N2C1=O (stereo not drawn)
inactive: [5] | [6] | [7]

CCCCC(=O)N(C)C
inactive: [1] | [2] | [4]

Clc1ccnc(Cl)n1
inactive: [5] | [6]

Nc1ccc(S(=O)(=O)O)cc1
inactive: [5] | [6] | [7]

CC(C)(C)C1(O)CCN2CC3c4ccccc4CCc4cccc(c43)C2C1 (stereo not drawn)
inactive: [5]

Nc1cc(C(=O)O)ccc1Cl
inactive: [5] | [6]

C=C(C)C(=O)OC(C)C
inactive: [5] | [6]

C=CC(=O)OCC[N+](C)(C)C
inactive: [5]

CSc1ccc(C(=O)c2[nH]c(=O)[nH]c2C)cc1
inactive: [1] | [2] | [3] | [4]

O=C1NCCN1
inactive: [5] | [6] | [7] | [8]

NS(=O)(=O)c1cc(C(=O)O)cc(N2CCCC2)c1Oc1ccccc1
inactive: [1] | [3] | [4]

C[Si](C)(C)Cl
inactive: [1] | [4]

c1ccsc1
inactive: [5]

CCCCCCCC/C=C\CCCCCCCCCCCC(=O)O
inactive: [1] | [2] | [4]

CCOC(=O)O[C@]1(C(=O)COC(=O)CC)CC[C@H]2[C@@H]3CCC4=CC(=O)C=C[C@]4(C)[C@H]3[C@@H](O)C[C@@]21C
inactive: [1] | [2] | [3] | [4]

CC[N+](C)(CC)CCOC(=O)C(O)(c1ccccc1)C1CCCCC1 (stereo not drawn)
inactive: [1] | [3]

OC[C@H]1O[C@@H](O[C@@H]2[C@@H](CO)O[C@](O)(CO)[C@H]2O)[C@H](O)[C@@H](O)[C@H]1O
inactive: [1] | [2] | [3] | [4]

CC(O)Cn1cnc2c1c(=O)n(C)c(=O)n2C (stereo not drawn)
inactive: [1] | [4]

CC(C)[C@@H](C)/C=C/[C@@H](C)[C@H]1CC[C@H]2/C(=C/C=C3\C[C@@H](O)CC[C@@H]3C)CCC[C@]12C
inactive: [5] | [6] | [7] | [8]

CC[C@H](C)[C@H](NC(=O)[C@H](Cc1ccccc1)NC(=O)[C@H](C)NC(=O)[C@H](CC(=O)O)NC(=O)[C@H](CCCCN)NC(=O)[C@H](CO)NC(=O)[C@@H]1CCCN1C(=O)[C@@H]1CCC(=O)N1)C(=O)NCC(=O)N[C@@H](CC(C)C)C(=O)N[C@@H](CCSC)C(N)=O ([pGlu]PSKDAFIGLM-NH2)
inactive: [1] | [2] | [3] | [4]

CSSc1ccoc1C
active: [7] 40.4 µM
inactive: [5] | [6]

CC(C)CC(O)CC(C)C
inactive: [1] | [3]

CC(=O)Nc1ccc(OC(C)=O)cc1
inactive: [1] | [2] | [3] | [4]

CC(=O)O[C@H]1C[C@@H]2CC[C@@H]3[C@H](CC[C@@]4(C)[C@H]3C[C@H](N3CC[N+](C)(C)CC3)[C@@H]4OC(C)=O)[C@@]2(C)C[C@@H]1N1CC[N+](C)(C)CC1
inactive: [1] | [2] | [3] | [4]

NCCCNCCSP(=O)(O)O
not listed: [1]
inactive: all other assays above

CC(=O)Nc1ccc(S(=O)(=O)Nc2ccc([N+](=O)[O-])cc2)cc1
inactive: [5] | [6] | [7] | [8] | [2]

CC(C)OC(=O)OCOP(=O)(CO[C@H](C)Cn1cnc2c(N)ncnc21)OCOC(=O)OC(C)C
not listed: [1]
inactive: all other assays above

NC(=S)N=Nc1ccc(NN=C(N)N)cc1
not listed: [1]
inactive: all other assays above

CCN(CC)CCNc1ccc(CO)c2sc3ccccc3c(=O)c12
active: [5] 16.2 µM | [7] 23.2 µM | [8] 33.2 µM | [2] 20.5 µM | [4] 14.3 µM
inactive: [6] | [3]

CO[C@@H]1[C@@H](O[C@@H]2O[C@H](C)[C@@H](O[C@H]3C[C@](C)(O)[C@@H](O)[C@H](C)O3)[C@H](N(C)C)[C@H]2O)[C@H](CC=O)C[C@@H](C)[C@H](O[C@H]2CC[C@H](N(C)C)[C@@H](C)O2)/C=C\C=C\C[C@@H](C)OC(=O)C[C@H]1O
inactive: [5] | [6] | [7] | [8] | [2]

CCC1OC(=O)C[C@@H](O)[C@H](C)[C@@H](O[C@@H]2O[C@H](C)C[C@H](N(C)C)[C@H]2O)[C@@H](CC=O)C[C@@H](C)C(=O)/C=C/[C@]2(C)OC2C1C (stereo partly drawn)
active: [2] 35 µM | [4] 27.1 µM
inactive: [5] | [6] | [7] | [8] | [2] | [4]

N[C@H](CC(=O)O)C(=O)O
not listed: [1]
inactive: all other assays above

CC(=O)N(CC(O)CO)c1c(I)c(C(=O)NCC(O)CO)c(I)c(C(=O)NCC(O)CO)c1I (stereo not drawn)
inactive: [5] | [6] | [7] | [8]

CC1=NS(=O)(=O)c2cc(Cl)ccc2N1
inactive: [5] | [6] | [7] | [8] | [2]

Cc1c(N)cccc1Cl
not listed: [1] | [4]
inactive: all other assays above

COc1ccc2cc(CCC(C)=O)ccc2c1
not listed: [1] | [4]
inactive: all other assays above

CC(C)(C)S
not listed: [1]
inactive: all other assays above

CO/N=C(\C(=O)N[C@@H]1C(=O)N2C(C(=O)O)=C(COC(C)=O)CS[C@H]12)c1csc(N)n1 (stereo in doubt)
not listed: [1]
inactive: all other assays above

CCCCNC1CC(C)(C)NC(C)(C)C1
inactive: [5] | [6] | [7] | [8] | [2]

Nc1ccn([C@@H]2O[C@H](CO)[C@@H](O)C2(F)F)c(=O)n1
active: [5] 0.176 µM | [7] 0.181 µM | [2] 0.26 µM | [4] 0.188 µM
inactive: [6] | [8] | [3]

NCCc1ccc(O)c(O)c1
not listed: [1] | [4]
inactive: all other assays above

CC1=C(C=O)C(C)(C)CC=C1
inactive: [5] | [6] | [7] | [8] | [2]

CCCCOc1cc(C(=O)OCCN(CC)CC)ccc1N
inactive: [5] | [6] | [7] | [8] | [2]
